In all, about 220,000 compounds went through this assay and about 2,000 (0.91%) were called active. Not shown: some 2% with an inconclusive outcome. Not all results are given here. Results with a measured potency or affinity are listed apart. Values without a mark were called inactive. No stated cut-off is given here; in the data, inconclusive means inhibition above about 80% without an active follow-up result; inactive means below that; test concentration not stated here.
Test: M. tuberculosis H37Rv growth inhibitors, H37Rv strain (AID 1626);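 further: bacteria incubated seven days before Alamar blue readout; 0% = bacteria only wells and 100% = bacteria with antibiotic wells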
Settings: hits give high values, concentration not given here

| SMILES | inhibition |
| --- | --- |
| c1ccc2c(N3CCOCC3)nc(N3CCOCC3)nc2c1 | -0.04% |
| c1ccc2c(NCC3CCCO3)nc(N3CCOCC3)nc2c1 (configuration not stated) | -4.2% |
| CCCCNS(=O)(=O)c1ccc2nc(-c3cccnc3)cc(C(=O)NCCCN(CC)CC)c2c1 | -1.2% |
| O=C(Nc1ccc2c(c1)OCCO2)c1cccc(S(=O)(=O)N2CCOCC2)c1 | 2.68% |
| Cc1ccc(CNC(=O)C2CCCN(Cc3cnn(-c4ccccc4)c3-n3cccc3)C2)cc1 (configuration not stated) | 3.25% |
| COc1ccc(CNc2ncnc3cc(Cl)ccc23)cc1OC | 3.34% |
| COc1cccc(CNc2ncnc3cc(Cl)ccc23)c1 | 2.79% |
| COc1ccc(C(=O)C(CCC(CNC(C)(C)C)C(=O)c2ccc(OC)cc2)CNC(C)(C)C)cc1 (configuration not stated) | 3.24% |
| O=C(CSc1nc2ccccc2o1)c1cc2ccccc2oc1=O | 1.02% |
| O=C(CSc1nc2ccccc2o1)N1CCN(C(=O)c2ccco2)CC1 | 8.7% |
| N#CCSc1nc2ccccc2o1 | -5.91% |
| O=C(OCC#CCSc1nc2ccccc2s1)c1ccco1 | 74.1% |
| c1ccc2c(c1)c1c3n2CCNC3CCC1 (configuration not stated) | 3.79% |
| Cc1ccc2c(c1)c1c3n2CCCNC3CCC1 (configuration not stated) | 3.76% |
| COc1cc(OC)cc(C(=O)Nc2ccc(-c3nc4ccccc4o3)c(O)c2)c1 | 66.5% |
| COc1cc(OC)cc(C(=O)Nc2ccc(-c3nc4ccccc4o3)cc2)c1 | 16% |
| COc1cccc(C(=O)Nc2c(F)c(F)c(F)c(F)c2F)c1 | 0.52% |
| COc1cccc(C(=O)Nc2ccccc2)c1 | -3.26% |
| CC(=O)Nc1nc(-c2ccccc2)c(-c2ccccc2)o1 | 56.4% |
| CCOC(=O)C(=O)Nc1nc(-c2ccccc2)c(-c2ccccc2)o1 | -0.88% |
| CCCCCCN1C=C/C(=C\C=C(C#N)C#N)c2ccccc21 | 34.9% |
| COc1ccccc1NC(=S)N(CCCN(C)C)Cc1cc2cc3c(cc2[nH]c1=O)OCO3 | -2.36% |
| CCOC(=O)CN1CC23C=CC(O2)C(C(=O)Nc2ccc(F)c(C)c2)C3C1=O (configuration not stated) | -11.9% |
| CCCCNC(=O)COC(=O)c1ccc(C)c(NC(=O)c2ccco2)c1 | -7% |
| CCN1CCN(C(=O)C(=O)c2c(C)[nH]c3ccccc23)CC1 | 0.56% |

| SMILES | inhibition |
| --- | --- |
| O=C(CSc1nnc(CCCN2C(=O)c3cccc4cccc(c34)C2=O)n1-c1ccccc1)N1CCN(CCO)CC1 | -10.9% |
| O=C1Nc2cc(Cl)cnc2N2CCCC12 (configuration not stated) | 2.46% |
| CCN(CC)CCCNC(=O)Cn1nc([N+](=O)[O-])c(Cl)c1C | -1.51% |
| O=C(NCc1ccccc1)c1ccc(CNc2c(N3CCCC3)c(=O)c2=O)cc1 | 3.31% |
| CC1CCN(C(=O)c2ccc(CNc3c(N4CCCC4)c(=O)c3=O)cc2)CC1 | 78.3% |
| Cc1cccc(N2CCN(C(=O)c3ccc(CNc4c(N5CCC(C)CC5)c(=O)c4=O)cc3)CC2)c1C | 73.1% |
| CC1CCN(c2c(NCc3ccc(C(=O)N4c5ccccc5CC4C)cc3)c(=O)c2=O)CC1 (configuration not stated) | 7.17% |
| CCOC(=O)C1CCCN(C(=O)c2ccc(CNc3c(N4CCC(C)CC4)c(=O)c3=O)cc2)C1 (configuration not stated) | 0.97% |
| Cc1ccc(CNC(=O)c2ccc(CNc3c(N4CCCC4)c(=O)c3=O)cc2)cc1 | 8.62% |
| O=[N+]([O-])c1ccc(N2CCC(O)CC2)nc1 | -4.33% |
| O=c1oc2ccccc2c(NCCO)c1[N+](=O)[O-] | 0.19% |
| Cc1cc(C)cc(NC(=O)C2CCCC2)c1 | -9.17% |
| O=C(O)C1CCN(c2nc(-c3ccccc3)nc3c2oc2ccccc23)CC1 | 2.63% |
| NC(=O)C1CCN(c2nc(-c3ccccc3)nc3c2oc2ccccc23)CC1 | 0.65% |
| CCOC(=O)C1CCN(c2nc(-c3ccccc3)nc3c2oc2ccccc23)CC1 | 25.5% |
| OCCN(CCO)c1nc(-c2ccccc2)nc2c1oc1ccccc12 | 0.94% |
| COc1ccc(NC(=S)NCc2ccc(S(N)(=O)=O)cc2)c(OC)c1 | 6.58% |
| O=C(NC1CCCC1)C(c1ccc(N2CCOCC2)cc1)N(Cc1ccccc1)C(=O)c1ccco1 (configuration not stated) | -11.4% |
| O=c1c(C(c2ccccc2)c2c(O)nc3n(c2=O)CCCS3)c(O)nc2n1CCCS2 | 7.37% |
| Cc1cc(C)c(S(=O)(=O)N2CCC(C(=O)NCc3ccc(Cl)cc3Cl)CC2)c(C)c1 | 4.79% |
| O=S(=O)(c1ccccc1Br)N1CCC(O)(c2cccnc2)CC1 | -4.98% |
| CCOc1ccccc1NC(=O)C1CCCN(S(=O)(=O)c2ccc(OC)c(C)c2)C1 (configuration not stated) | -3.35% |
| NC(=O)c1oc2ccccc2c1NC(=O)c1nc2ccccc2s1 | -3.12% |
| O=C(Nc1ccccc1)c1nc2ccccc2s1 | 27.8% |
| O=C(Nc1nnc(-c2ccccc2)o1)Nc1ccc(F)cc1F | 7.77% |

| SMILES | inhibition |
| --- | --- |
| O=C(Nc1ccc(F)cc1)Nc1nnc(-c2ccccc2)o1 | -7.42% |
| O=C(Nc1ccccc1)Nc1nnc(-c2ccccc2)o1 | 6.54% |
| O=C(Nc1nnc(-c2cccnc2)o1)c1ccccc1Cl | 4.74% |
| COc1ccc(CNC(=O)c2cnccn2)cc1 | -0.78% |
| COc1ccc(CCNC(=O)C2CCC(CNc3c(N4CCCC4)c(=O)c3=O)CC2)cc1OC (configuration not stated) | -2.59% |
| COC(=O)[C@@H]1CCCN1Cc1c(C(=O)N2CCOCC2)nc2c(C)cccn12 | -6.22% |
| O=C(COc1ncnc2sccc12)N1CCN(C(=O)c2ccco2)CC1 | -7.61% |
| O=c1c2ccccc2c(C=NCCCN2CCOCC2)c(O)n1Cc1ccc2c(c1)OCO2 | 4.72% |
| CC1(C)CC(N=Cc2c(O)n(Cc3ccc4c(c3)OCO4)c(=O)c3ccccc23)CC(C)(C)N1 | 15% |
| O=C(c1ccccc1-n1cccc1)N1N=C(C(F)F)CC1(O)C(F)F (configuration not stated) | -5.84% |
| Cc1ccc2occ(/C=N/NC(N)=S)c(=O)c2c1 | -2.35% |
| COc1cc(OC)cc(C(=O)/C=C2\Sc3ccccc3N2C)c1 | -9.58% |
| COc1ccc(C(=O)/C=C2\Sc3ccccc3N2C)cc1 | -4.42% |
| COc1ccc(CNC(=O)COC(=O)c2cncc(Br)c2)cc1 | -4.32% |
| Cc1nc2cc(O)ccc2n1C | -5.57% |
| Cc1ccc(-c2cc(C(=O)Nc3cc(C)on3)c3ccccc3n2)cc1 | 6.46% |
| COc1cccc(NC(=O)c2cc(-c3cccnc3)nc3c(Cl)cccc23)c1 | -0.99% |
| COc1ccc(CNC(=O)c2cc(-c3ccncc3)nc3c(C)cc(C)cc23)cc1OC | 6.31% |
| Cc1cc(NC(=O)c2cc(-c3cccnc3)nc3c(C)c(C)ccc23)no1 | 13.3% |
| COc1ccc(N(C(C)C(=O)Nc2cccnc2)S(C)(=O)=O)cc1 (configuration not stated) | -6.21% |
| Cc1cc(C)c2nc(N3CCC(C(=O)N4CCN(C(=O)c5ccco5)CC4)CC3)sc2c1 | -2.47% |
| O=C(NCc1cccc(Cl)c1)c1cc(COc2ccc3ncccc3c2)on1 | 58.2% |
| COc1ccc(-n2nnc3c(=O)n(Cc4cccc(C)c4)cnc32)cc1 | -11.3% |
| CCOC(=O)CSc1nnc(-c2cccc(Cl)c2)n1CC | -1.18% |
| CCOC(=O)CSc1ncc(-c2ccccc2)cn1 | 15% |

| SMILES | inhibition |
| --- | --- |
| CCSc1nnc(-c2ccc(Cl)cc2Cl)o1 | 4.11% |
| COc1ccccc1-c1nnc(SCC(=O)OC(C)C)o1 | 58.4% |
| CCOC(=O)C(C)Sc1ncc(-c2ccccc2)cn1 (configuration not stated) | -6.07% |
| CCOC(=O)C(C)Sc1ncc(OC)c(Sc2ccc(Cl)cc2)n1 (configuration not stated) | 7.19% |
| CCCOC(=O)CSc1nnc(-c2ccccc2Cl)o1 | 42.3% |
| CC(C)OC(=O)CSc1nnc(-c2ccc(Cl)cc2Cl)n1N | -12.6% |
| O=C(CN1C(=O)c2cccc3cccc1c23)Nc1ccc(S(=O)(=O)Nc2nccs2)cc1 | -0.34% |
| COC(=O)c1ccc(/C=N/OCC(=O)NC2CCCC(C)C2C)cc1 (configuration not stated) | 10.8% |
| O=C(CSc1nc(-c2ccccc2)cs1)NCc1ccco1 | 3.71% |
| COc1ccc(CC(=O)NC(C)(C)CC(C)=O)cc1OC | 6.3% |
| CSc1ccc(-c2nnn(Cc3ccc(C)cc3)n2)cc1 | -7.23% |
| C=CCSc1nc(-c2ccc(OC)cc2)c(C#N)c(=O)n1CC=C | 15.4% |
| COc1ccc(/C=C/C(=O)NCC(=O)n2nc(C)cc2C)cc1 | -7.73% |
| COc1ccc2[nH]c(=O)c(CN(C)C(=O)C3CCCCC3)cc2c1 | 4.58% |
| O=C1NC(=O)C2C1C(c1cccs1)NN2Cc1ccccc1 (configuration not stated) | 3.37% |
| Cc1nn(CCC#N)c(NC(=O)c2ccc(Cl)cc2)c1P(=O)(Nc1ccc([N+](=O)[O-])cc1)N1CCOCC1 (configuration not stated) | -25.7% |
| COc1ccc(-c2c(=O)n(OCc3ccccc3[N+](=O)[O-])c3ccccc3[n+]2[O-])c(OC)c1 | 2.69% |
| CCCNCc1cc(OC)c(OCc2ccccc2)cc1Br | 6.93% |
| CCN1CCN(c2cc(C(C)C)nc3c(-c4ccccc4)c(C)nn23)CC1 | 11.2% |
| Cc1nn2c(N3CCN(C4CCCC4)CC3)cc(C(C)(C)C)nc2c1-c1ccccc1 | 8.34% |
| Cc1nn2c(N3CCN(C(=O)c4ccco4)CC3)cc(C(C)(C)C)nc2c1-c1ccccc1 | 32.7% |
| Cc1cc(N2CCN(Cc3ccccc3)CC2)n2nc(C)c(-c3ccccc3)c2n1 | -3.83% |

From PubChem BioAssay AID1626 (SRMLSC, 2009)
